The source of these data is PubChem BioAssay.

In assay [1] the target is Alpha-bungarotoxin (Bungarus multicinctus) (UniProt P60615). In words: compounds binding labelled alpha-BTX control protein – biochemical, small-molecule microarray, Alexa647 label, 635/667 nm fluorescence, artefact control for SMM control protein annotation, profiling panel (AID 1117). Particulars: alpha-BTX-A647 binding fluorescence, higher = more signal.
Assay [2] concerns the target E3 ubiquitin-protein ligase XIAP (Homo sapiens) (UniProt P98170). Briefly: small molecules binding XIAP protein – biophysical, small-molecule microarray, fluorescence 635 nm, primary screen (AID 1181).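 Further: score merges 667 nm emission and signal to noise over triplicate slides.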 The settings on record: higher = more signal.
In assay [3] the test system is XIP peptide (Xip251-270) binding. Briefly: XIP fragment 251-270 binding compounds – biochemical, small-molecule microarray, fluorescence 635/667 nm, 0.1 µg/mL protein, primary screen (AID 1182). Particulars: fluorescent protein binding, 635 nm, higher = more signal, called active from +8 up or from −8 down.
A further assay relates to XIP peptide (Xip251-270). In words: compounds binding XIP fragment 251-270 – biochemical, small-molecule microarray, fluorescence 635/667 nm, 0.5 µg/mL protein, primary screen (AID 1183). The settings on record: fluorescence 635 nm, higher = more signal.
Assay [4] in a line: blood-stage malaria parasite viability loss – strain 3D7, DAPI fluorescence, 100 nL, primary screen (AID 1184).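 Further: parasites grown inside human red blood cells in medium with human serum.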 Particulars: P. falciparum 3D7 growth, 3 d, higher = more signal.
In assay [5] the target is Homeobox protein Hox-A13 (Mus musculus) (UniProt Q62424). Briefly: disruptors of Hoxa13 oligonucleotide interaction – biochemical, fluorescence polarization, labeled oligonucleotide, primary screen (AID 1185). Particulars: Hoxa13:DNA binding, 15 min, higher = more signal, called active from +8 up or from −8 down. In general terms: Fluorescence polarisation rises when a labelled molecule tumbles more slowly, as on binding a larger partner.

Assay [6] is described as follows: blockers of DNA damage checkpoint Chk1 activation – imaging, HeLa, hydroxyurea, phospho-Chk1 antibody, percent positive cells, primary screen (AID 1186). The settings on record: hydroxyurea-induced phospho-Chk1 immunofluorescence imaging, higher = more signal.
A short description of assay [7]: blockers of DNA damage checkpoint Chk1 activation – imaging, HeLa, hydroxyurea, phospho-Chk1 nuclear intensity, primary screen (AID 1187). The settings on record: hydroxyurea-induced phospho-Chk1 immunofluorescence imaging, higher = more signal.
Assay [8] can be described thus: Pseudomonas biofilm growth suppression – PAO1 strain, BacTiter-Glo luminescence, LB-PBS, primary screen (AID 1144). Particulars: P. aeruginosa PAO1 biofilm, 12 h, higher = more signal.
Assay [9] can be described thus: inhibition of PAO1 biofilm formation – strain PAO1, LB-PBS medium, absorbance 600 nm, primary screen (AID 1176). The settings on record: P. aeruginosa PAO1 growth/biofilm, A600, 12 h; higher = more signal.

Calls of active or inactive are those of the source. Unless noted, how the calls were made is not given here.

Chain of E3 ubiquitin-protein ligase XIAP (Homo sapiens) (P98170 whole entry, looked up, the tested form may be a part): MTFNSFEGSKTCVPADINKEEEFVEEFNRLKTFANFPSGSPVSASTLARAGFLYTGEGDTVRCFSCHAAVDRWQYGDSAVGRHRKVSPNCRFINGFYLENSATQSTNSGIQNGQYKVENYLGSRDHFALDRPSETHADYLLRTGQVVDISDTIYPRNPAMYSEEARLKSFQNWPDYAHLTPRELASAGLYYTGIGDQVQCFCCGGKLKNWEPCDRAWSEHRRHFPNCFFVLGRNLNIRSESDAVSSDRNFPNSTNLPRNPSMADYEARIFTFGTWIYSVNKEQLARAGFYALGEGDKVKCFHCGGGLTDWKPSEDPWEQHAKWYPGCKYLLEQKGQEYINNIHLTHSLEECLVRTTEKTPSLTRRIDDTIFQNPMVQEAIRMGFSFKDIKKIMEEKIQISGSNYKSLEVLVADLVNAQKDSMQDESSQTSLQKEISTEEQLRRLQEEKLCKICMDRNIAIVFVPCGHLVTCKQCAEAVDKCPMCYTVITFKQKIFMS
Chain of Homeobox protein Hox-A13 (Mus musculus) (Q62424 whole entry, looked up): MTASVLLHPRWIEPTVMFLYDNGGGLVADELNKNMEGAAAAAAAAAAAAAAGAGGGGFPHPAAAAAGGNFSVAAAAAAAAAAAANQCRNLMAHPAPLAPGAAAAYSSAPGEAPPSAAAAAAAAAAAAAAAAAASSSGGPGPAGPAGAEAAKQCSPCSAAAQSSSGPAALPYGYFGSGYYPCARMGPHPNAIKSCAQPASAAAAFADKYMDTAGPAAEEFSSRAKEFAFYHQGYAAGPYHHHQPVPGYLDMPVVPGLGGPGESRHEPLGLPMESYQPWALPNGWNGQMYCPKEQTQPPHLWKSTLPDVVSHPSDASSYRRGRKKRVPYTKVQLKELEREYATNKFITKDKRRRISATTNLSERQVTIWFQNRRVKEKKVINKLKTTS
Chain of Alpha-bungarotoxin (Bungarus multicinctus) (P60615 whole entry, looked up): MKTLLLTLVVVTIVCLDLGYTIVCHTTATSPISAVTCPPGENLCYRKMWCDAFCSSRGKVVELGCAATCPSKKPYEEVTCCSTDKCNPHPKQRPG

On to `COc1ccc([Si](C)(C)[C@@H]2[C@@H](CCn3cc(CCO)nn3)O[C@]3(C(=O)N(Cc4ccc(N5C(=O)c6cccc7cccc5c67)cc4)c4ccccc43)[C@H]2C)cc1`, for which the composite z-score was 1.6 in assay [1], 0.0159 in assay [2], 0.437 (inactive) in assay [3] and 0.739 in the assay with XIP peptide (Xip251-270). Further, the z-score in assay [4] is -2.41; in assay [5], -1.56 (inactive); in [6], -1.02 (inactive); in [7], -0.956 (inactive).

Regarding `C=CCN1C(=O)[C@]2(O[C@H](CCn3cc([C@H](O)c4ccccc4)nn3)[C@@H]([Si](C)(C)c3ccc(OC)cc3)[C@@H]2C)c2cc(N3CCOC3=O)ccc21`, the composite z-score in assay [1] is 0.479; in assay [2], -0.0721; in assay [3], 0.865 (inactive); in the assay with XIP peptide (Xip251-270), -0.0533. For the same compound, the z-score in assay [4] is -2.91; in assay [5], -4.64 (inactive); in [6], -1.73 (inactive); in assay [7] it was -1.22 (inactive).

Regarding `CC(C)CNC(=O)[C@@H]1c2ccccc2C(=O)N(Cc2ccc(OC(F)(F)F)cc2)[C@H]1c1ccc(CO)cc1`, the composite z-score in assay [1] is 1.74; in assay [2] it was 0.205; in assay [3], 0.0114 (inactive); in the assay with XIP peptide (Xip251-270) it was 0.762. In addition, the z-score is -0.192 in assay [4], -2.67 (inactive) in assay [5], -0.919 (inactive) in assay [6] and -1.36 (inactive) in assay [7].

In the case of `C=C(COC)/C(=C/C[C@H](OC(C)=O)c1ccc(CO)o1)c1cnc2ccccc2c1`, the composite z-score in assay [1] was 2.83; in [2], 0.292; in assay [3], 1.5 (inactive); with XIP peptide (Xip251-270) it was 0.807. In addition, the z-score in assay [4] is -0.649; in [5], -4.41 (inactive); in assay [6] it was -0.595 (inactive); in [7] it was -0.669 (inactive).

As to `O=C(O)[C@H]1C[C@H]2C(=O)NCC(=O)N2[C@H]1c1cccc(OCCO)c1`, the composite z-score in assay [1] was 1.81; in [2], 0.182; in assay [3], 0.865 (inactive); in the assay with XIP peptide (Xip251-270) it was 0.938. For the same compound, the z-score in assay [4] is -0.52; in assay [5] it was -3.76 (inactive); in [6], 0.328 (inactive); in assay [7] it was 0.212 (inactive).

Turning to `CC(=O)NCCCC[C@@H]1NC(=O)[C@@H]2C[C@H](C(=O)O)[C@H](c3cccc(OCCO)c3)N2C1=O`, the composite z-score was 1.03 in [1], -0.363 in [2], 1.41 (inactive) in assay [3] and 1 in the assay on XIP peptide (Xip251-270). The z-score in assay [4] was -0.313; in [5], 0.294 (inactive); in [6] it was -0.0079 (inactive); in [7] it was 0.165 (inactive).

On to `CC(C)CCC[C@@H](C)[C@H]1CC[C@@]2(C)C3=C(CC[C@]12C)[C@@]1(C)CC[C@H](OC(=O)CCl)C(C)(C)C1CC3` (some centres not stated), for which the composite z-score in assay [1] is 0.587; in assay [2], 0.106; in assay [3] it was 0.133 (inactive); in the assay on XIP peptide (Xip251-270), 0.174. In addition, the z-score was -0.0992 in assay [4], -0.128 (inactive) in assay [5], -0.199 (inactive) in [6] and -0.281 (inactive) in assay [7].

`C=C(COC)C(=O)CC[C@@H](OC(=O)c1ccccc1-c1ccccc1C(=O)O)c1cccc(OCCO)c1`: the composite z-score in [1] was 1.02; in assay [2], 0.109; in assay [3] it was 0.43 (inactive); in the assay on XIP peptide (Xip251-270), -0.29. For the same compound, the z-score in assay [4] was -1.24; in assay [5] it was -4.82 (inactive); in [6], 0.273 (inactive); in assay [7], -0.307 (inactive).

In the case of `CC(C)C[C@@H]1NC(=O)[C@@]23C(=O)N[C@@H](Cc4ccccc4)C2[C@H](C)[C@@]2(C)O[C@H]2C3/C=C/C/C=C\CNC(=O)[C@H](Cc2ccccc2)NC1=O` (some centres not stated), the composite z-score in [1] was 0.792; in [2] it was 0.52; in [3], 0.0183 (inactive); in the assay on XIP peptide (Xip251-270) it was 0.789. The z-score in assay [4] was -1.46; in assay [5], -5.15 (inactive); in [6], 0.03 (inactive); in assay [7] it was 0.356 (inactive).

Turning to `C=C(COC)/C(=C/C[C@H](OC(C)=O)c1cccc(OCCO)c1)c1cc(C(=O)OC)ccc1OC`, the composite z-score in assay [1] was -0.284; in assay [2] it was 0.0077; in assay [3], 0.876 (inactive); with XIP peptide (Xip251-270), 0.876. Also, the z-score in [4] is -2.67; in [5], -2.39 (inactive); in assay [6], -0.283 (inactive); in assay [7], -0.727 (inactive).

Take `C=C1C=C(Br)C2(OCCCO2)[C@H]2OC12` (some centres not stated): the z-score in assay [8] is -0.109 (inactive); in assay [9] it was -0.233 (inactive); in assay [4] it was 1.19; in assay [5], -1.06 (inactive). The results for the composite z-score (in assay [2]; in assay [3]; in the assay with XIP peptide (Xip251-270)) were 0.0009, -0.584 (inactive) and -0.135, respectively.

With `CN(C)CCCC[C@@H]1NC(=O)[C@@H]2C[C@H](C(=O)NCCCCCNC(=O)CS)[C@H](c3cccc(OCCO)c3)N2C1=O`, the composite z-score in assay [1] is 0.4; in assay [2], -0.135; in assay [3], 0.62 (inactive); in the assay with XIP peptide (Xip251-270), -0.351. For the same compound, the z-score in assay [4] is -1.46; in assay [5], -1.12 (inactive); in assay [6] it was 0.27 (inactive); in assay [7], 0.302 (inactive).

Take `COc1ccc([Si](C)(C)[C@@H]2[C@@H](CC(=O)N3CCC[C@H]3CO)O[C@]3(C(=O)N(Cc4ccc(I)cc4)c4ccccc43)[C@H]2C)cc1`: the composite z-score in assay [1] was 1.31; in assay [2], 0.0368; in [3] it was 0.564 (inactive); with XIP peptide (Xip251-270), 0.534. The z-score in assay [4] is -2.17; in assay [5] it was -2.86 (inactive); in [6], -0.703 (inactive); in assay [7], -0.413 (inactive).

In the case of `O=C1O[C@H](c2ccccc2)[C@H](c2ccccc2)N2[C@H]1[C@@H](C(=O)NC[C@H](O)c1ccccc1)[C@]1(C(=O)Nc3ccc(C#CC4(O)CCCCCC4)cc31)[C@H]2c1ccc(O)cc1`, the composite z-score in [1] is 1.34; in [2], -0.141; in [3] it was 1.05 (inactive); in the assay with XIP peptide (Xip251-270), 0.444. The z-score in [4] is 0.097; in assay [5] it was -1.84 (inactive); in assay [6], 0.104 (inactive); in assay [7] it was 0.572 (inactive).

With `O=C(NO)[C@]1(Cc2ccccc2)N=C(c2ccc(OCCCO)cc2)O[C@@H]1c1ccccc1`, the composite z-score in [1] was 2.41; in assay [2] it was 0.0402; in assay [3] it was -0.592 (inactive); in the assay on XIP peptide (Xip251-270), -1.32. The z-score in assay [4] was -1.26; in assay [5], -5.15 (inactive); in assay [6], -0.593 (inactive); in [7], -0.0319 (inactive).

Turning to `CCOC(=O)C[C@H]1[C@H](OC(=O)c2ccc(-c3ccccc3)cc2)[C@@H](NC(=O)C2CCCCC2)c2cc(OCCCO)ccc2N1C(=O)c1ccc2ccccc2n1`, the composite z-score is 0.608 in assay [1], 0.158 in assay [2], 0.29 (inactive) in [3] and 0.0417 in the assay with XIP peptide (Xip251-270). The z-score in assay [4] was -0.915; in assay [5], -0.844 (inactive); in assay [6], -0.807 (inactive); in assay [7], -0.479 (inactive).
